Bioassay records from PubChem.
Only some compounds are listed: those with a hit (about 0.9% of all), similar ones and a draw of the others.
PPARg SRC-1 ag = PPARgamma agonists recruiting SRC-1 coactivator, primary screen, biochemical | AID 631, 2007 | PPARgamma-SRC-1 coactivator recruitment biochemical assay | activation, % at 8 µM | 200,000 compounds, 0.41% hits; in the data active = activation above about 19%;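 note: 0% = DMSO and 100% = reference agonist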
Target sequence (P37231 whole entry, looked up): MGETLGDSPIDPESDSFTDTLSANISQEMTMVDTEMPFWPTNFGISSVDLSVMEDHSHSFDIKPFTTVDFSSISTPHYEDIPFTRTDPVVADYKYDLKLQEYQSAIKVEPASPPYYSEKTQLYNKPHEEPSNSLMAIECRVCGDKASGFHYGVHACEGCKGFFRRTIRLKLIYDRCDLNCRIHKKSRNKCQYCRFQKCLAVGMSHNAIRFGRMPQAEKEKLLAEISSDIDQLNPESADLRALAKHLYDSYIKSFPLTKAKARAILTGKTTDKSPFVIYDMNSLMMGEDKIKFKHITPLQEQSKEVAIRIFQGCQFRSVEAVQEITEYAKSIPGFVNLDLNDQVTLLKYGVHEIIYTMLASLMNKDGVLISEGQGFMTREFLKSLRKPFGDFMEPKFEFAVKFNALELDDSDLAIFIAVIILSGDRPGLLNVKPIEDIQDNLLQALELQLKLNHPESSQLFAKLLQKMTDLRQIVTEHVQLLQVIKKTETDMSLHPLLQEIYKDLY
SRC3 TRFRET art = TR-FRET detection interference compounds, artefact control for PPARgamma SRC-3 recruitment agonists, biochemical, TR-FRET ratio. TR-FRET artefact counter-screen, PPARgamma/SRC-3 format; active compounds read high. TR-FRET ratio at 8 µM. 99,000 compounds, 0.39% hits
PPARg SRC3 recr = PPARgamma agonists recruiting SRC-3 coactivator, primary screen, biochemical; activation, % at 8 µM; biochemical PPARgamma/SRC-3 coactivator recruitment assay; AID 731, 2007; Peroxisome proliferator-activated receptor gamma (Homo sapiens), P37231; 200,000 compounds, 0.26% hits; in the data active = activation above about 23%;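 note: 0% = DMSO and 100% = reference agonist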
PPARg SRC-2 ag = agonists of PPARg-SRC-2 recruitment, primary screen, biochemical, HTS. activation, % at 8 µM. PPARgamma LBD-SRC-2 recruitment. Peroxisome proliferator-activated receptor gamma (Homo sapiens), P37231. 200,000 compounds, 0.34% hits; in the data active = activation above about 22%;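 note: 0% = vehicle and 100% = reference agonist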
SRC2 TRFRET art = TR-FRET signal artefacts, primary screen, artefact control for PPARgamma SRC-2 agonist project, biochemical; TR-FRET artefact counter-screen; active compounds read high; TR-FRET ratio at 8 µM; 200,000 compounds, 0.4% hits; AID 1049, 2008
SRC1 TRFRET art = TR-FRET detection interference compounds, primary screen, artefact control for PPARgamma SRC-1 recruitment agonists, biochemical, TR-FRET emission ratio; TR-FRET detection artefact counter-screen; active compounds read high; TR-FRET ratio at 8 µM; 99,000 compounds, 0.34% hits; in the data active = TR-FRET ratio above about 2300
Starred values were filed as active, the others as inactive. Cut-off read from the data, not from the text of the source, unless noted: active = TR-FRET ratio above about 2000; inactive = the rest.

Cc1cc(/C=C2/C(=O)N(C)C(=S)N2C)c(C)n1C1CC1 was read as PPARg SRC-1 ag 3.2, SRC3 TRFRET art 1564, PPARg SRC3 recr -1.4, PPARg SRC-2 ag 21.9*, SRC2 TRFRET art 1763 and SRC1 TRFRET art 1884.
O=C(CSc1nnc2c(n1)[nH]c1ccc(S(=O)(=O)N3CCOCC3)cc12)Nc1ccccc1Cl was read as PPARg SRC-1 ag 9.6, SRC3 TRFRET art 2209*, PPARg SRC3 recr 14.5, PPARg SRC-2 ag 9.0, SRC2 TRFRET art 1683 and SRC1 TRFRET art 2042.
Screening COc1ccc(NC(=O)/C=C/c2cc(Br)ccc2OC)cc1 returned PPARg SRC-1 ag 0.3, PPARg SRC3 recr -0.1, PPARg SRC-2 ag -3.2 and SRC2 TRFRET art 1651.
For O=C(COC(=O)c1sc2ccccc2c1Cl)Nc1ncc(Cl)cc1Cl the results were PPARg SRC-1 ag 7.0, SRC3 TRFRET art 1668, PPARg SRC3 recr -3.4, PPARg SRC-2 ag 33.9*, SRC2 TRFRET art 2187* and SRC1 TRFRET art 2015.
For CC(C)N(C(=O)CSc1nn2c(=O)c(C(C)(C)C)nnc2s1)c1ccccc1 the results were PPARg SRC-1 ag -0.5, PPARg SRC3 recr 0.2, PPARg SRC-2 ag -6.5 and SRC2 TRFRET art 1419.
O=C(Nc1ccc([N+](=O)[O-])cc1)Nc1ccc(OC(F)F)c(Cl)c1 was read as PPARg SRC-1 ag 3.8, SRC3 TRFRET art 1682, PPARg SRC3 recr 8.3, PPARg SRC-2 ag 13.3, SRC2 TRFRET art 1727 and SRC1 TRFRET art 1775.
For O=C(CSc1nnc(Cc2csc(Nc3cccc(Cl)c3)n2)o1)N1CCc2ccccc21 the results were PPARg SRC-1 ag 13.2, PPARg SRC3 recr 19.4, PPARg SRC-2 ag 15.1 and SRC2 TRFRET art 2013*.
For Cc1csc(C(C#N)C(=O)c2ccncc2)n1 (configuration not stated) the results were PPARg SRC-1 ag 10.9, SRC3 TRFRET art 1733, PPARg SRC3 recr 3.6, PPARg SRC-2 ag 31.0*, SRC2 TRFRET art 2112* and SRC1 TRFRET art 1677.
`O=C(CSc1ccc2nnc(-c3ccc(Cl)cc3)n2n1)N1CCCc2ccccc21` gave PPARg SRC-1 ag -0.7, SRC3 TRFRET art 1869, PPARg SRC3 recr 0.0, PPARg SRC-2 ag 45.6*, SRC2 TRFRET art 3594* and SRC1 TRFRET art 1993.
`O=C(c1cccc(C(F)(F)F)c1)N1CCN(c2cc(=O)[nH]nc2-c2ccccc2)CC1` gave PPARg SRC-1 ag -9.1, PPARg SRC3 recr 33.0*, PPARg SRC-2 ag -10.1 and SRC2 TRFRET art 1357.
`CCOc1ccccc1NC(=S)N1CCN(c2nc(-c3ccc(F)cc3)cs2)CC1` gave PPARg SRC-1 ag 5.5, SRC3 TRFRET art 2234*, PPARg SRC3 recr 13.6, PPARg SRC-2 ag 10.8, SRC2 TRFRET art 2063* and SRC1 TRFRET art 2465*.
`c1ccc(-n2ncc3c(NCc4cccs4)ncnc32)cc1` gave PPARg SRC-1 ag 8.2, SRC3 TRFRET art 2147*, PPARg SRC3 recr 5.4, PPARg SRC-2 ag 8.9, SRC2 TRFRET art 1716 and SRC1 TRFRET art 1950.
`N#Cc1c(N)nc(SCC(=O)C23CC4CC(CC(C4)C2)C3)c(C#N)c1-c1ccc(Cl)cc1` gave PPARg SRC-1 ag 98.8*, PPARg SRC3 recr 4.2, PPARg SRC-2 ag 2.4 and SRC2 TRFRET art 1336.
`O=C1C2CCCN2c2ccc(S(=O)(=O)N3CCOCC3)cc2N1Cc1cccc(C(F)(F)F)c1` (configuration not stated) gave PPARg SRC-1 ag 4.3, PPARg SRC3 recr 4.8, PPARg SRC-2 ag 5.8 and SRC2 TRFRET art 1640.
For COC(=O)c1ccc(OC(=O)CCN2c3ccccc3Sc3ccccc32)cc1 the results were PPARg SRC-1 ag 10.6, SRC3 TRFRET art 2754*, PPARg SRC3 recr 6.3, PPARg SRC-2 ag 16.0, SRC2 TRFRET art 2002* and SRC1 TRFRET art 1971.
`Cc1[nH]nc2c1C(c1ccc(-c3ccc(Cl)cc3)o1)C(C#N)=C(N)O2` (configuration not stated) gave PPARg SRC-1 ag 7.3, SRC3 TRFRET art 1758, PPARg SRC3 recr 4.3, PPARg SRC-2 ag 22.8*, SRC2 TRFRET art 1664 and SRC1 TRFRET art 1928.
COc1ccccc1C1CC(c2ccco2)=NN1S(C)(=O)=O (configuration not stated) was read as PPARg SRC-1 ag -9.6, SRC3 TRFRET art 1321, PPARg SRC3 recr -0.1, PPARg SRC-2 ag -0.7, SRC2 TRFRET art 1502 and SRC1 TRFRET art 1693.
CC(NC(=O)Cc1cccc(C(F)(F)F)c1)c1ccc(F)cc1 (configuration not stated) was read as PPARg SRC-1 ag -4.3, SRC3 TRFRET art 1592, PPARg SRC3 recr -4.1, PPARg SRC-2 ag 0.6, SRC2 TRFRET art 1328 and SRC1 TRFRET art 1566.
For O=c1c(/C=N/OCc2ccc(Cl)cc2Cl)c[nH]n1-c1cccc(Cl)n1 the results were PPARg SRC-1 ag 8.3, SRC3 TRFRET art 1602, PPARg SRC3 recr -0.5, PPARg SRC-2 ag -1.8, SRC2 TRFRET art 2085* and SRC1 TRFRET art 1942.
Cc1ccc2oc(=O)cc(CN3CCC(C)CC3)c2c1 was read as PPARg SRC-1 ag -3.0, PPARg SRC3 recr 13.2, PPARg SRC-2 ag 22.6* and SRC2 TRFRET art 1609.
`Cc1c(/C(O)=C2/C(=O)C(=O)N(Cc3cccnc3)C2c2ccccn2)cnn1-c1ccccc1` (configuration not stated) gave PPARg SRC-1 ag 2.6, SRC3 TRFRET art 1425, PPARg SRC3 recr -3.5, PPARg SRC-2 ag -1.4, SRC2 TRFRET art 1391 and SRC1 TRFRET art 1803.
`Cc1ccc(S(=O)(=O)NCC(=O)OCC(=O)c2cccs2)cc1` gave PPARg SRC-1 ag -0.8, PPARg SRC3 recr -1.8, PPARg SRC-2 ag -2.8 and SRC2 TRFRET art 1454.
COc1ccc(N2CSC3=C(C#N)C(c4cccs4)CC(=O)N3C2)cc1 (configuration not stated) was read as PPARg SRC-1 ag 30.5*, PPARg SRC3 recr 38.9*, PPARg SRC-2 ag 29.4* and SRC2 TRFRET art 2277*.
`O=C(COc1ncnc2ccccc12)Nc1ccccc1[N+](=O)[O-]` gave PPARg SRC-1 ag 13.7, SRC3 TRFRET art 1429, PPARg SRC3 recr -0.2, PPARg SRC-2 ag 5.1, SRC2 TRFRET art 1566 and SRC1 TRFRET art 1680.
Screening NS(=O)(=O)c1ccc(CCNC(=O)c2cc(-c3ccccc3)nc3ccccc23)cc1 returned PPARg SRC-1 ag -0.9, SRC3 TRFRET art 1586, PPARg SRC3 recr 0.3, PPARg SRC-2 ag -1.2, SRC2 TRFRET art 1481 and SRC1 TRFRET art 1708.
For CC(C)C(C)NC(=O)CSc1nc2scc(-c3ccco3)c2c(=O)n1-c1ccccc1 (configuration not stated) the results were PPARg SRC-1 ag 6.4, PPARg SRC3 recr 10.5, PPARg SRC-2 ag 2.0 and SRC2 TRFRET art 1609.
